The target in assay [1] is Bile acid receptor (Homo sapiens) (UniProt Q96RI1). Briefly: ATG_IR1_CIS: Attagene CIS-FACTORIAL HepG2 Assay for human Nuclear Receptor Subfamily 1 Group H Member 4 (NR1H4), IR1 submotif (AID 2282946). The conditions noted are these: IR1 reporter transcription, actives raise or lower the signal. In a few lines: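 Transient MRTU transfection, HepG2; 24 h dosing; RNA → RT-PCR → 6-FAM primer extension → HpaI digest → capillary electrophoresis fluorescence. Gain/loss of signal fitted relative to DMSO.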
Sequence of Bile acid receptor (Homo sapiens) (Q96RI1 whole entry, looked up): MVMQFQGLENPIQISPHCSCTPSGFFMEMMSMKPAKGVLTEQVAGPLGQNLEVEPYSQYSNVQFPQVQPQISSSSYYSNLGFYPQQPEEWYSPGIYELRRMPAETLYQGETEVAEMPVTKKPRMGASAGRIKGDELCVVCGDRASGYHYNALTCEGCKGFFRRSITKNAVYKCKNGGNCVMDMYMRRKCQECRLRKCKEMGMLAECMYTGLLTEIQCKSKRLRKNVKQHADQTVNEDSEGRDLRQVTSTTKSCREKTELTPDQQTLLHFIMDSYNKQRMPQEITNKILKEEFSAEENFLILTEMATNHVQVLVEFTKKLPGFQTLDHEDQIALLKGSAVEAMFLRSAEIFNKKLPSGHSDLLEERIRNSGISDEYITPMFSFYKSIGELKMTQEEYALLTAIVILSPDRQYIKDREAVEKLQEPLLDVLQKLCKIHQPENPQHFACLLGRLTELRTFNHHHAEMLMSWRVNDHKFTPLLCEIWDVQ

Assay [2] is described as follows: ATG_GRE_CIS: Attagene CIS-FACTORIAL HepG2 Assay for human Glucocorticoid Response Elements (GRE) (AID 2282947). The conditions noted are these: HepG2 GRE cis-reporter, Attagene multiplex mRNA; actives raise or lower the signal. In short, it runs like this:
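Following 24 h chemical exposure of transiently transfected HepG2 cells, total RNA was reverse-transcribed and reporter cDNA amplified, fluorescently labelled and sized by capillary electrophoresis. Signal gain or loss was fitted relative to DMSO vehicle.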

A short description of assay [3]: ATG_ISRE_CIS: Attagene CIS-FACTORIAL HepG2 Assay for human Interferon Regulatory Factor 1 (IRF1) binding to an Interferon-Stimulated Response Element (ISRE) (AID 2282948). The conditions noted are these: HepG2 ISRE cis-reporter (Attagene), mRNA transcription readout; actives raise or lower the signal. In short, it runs like this: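 Quantitation relies on labelled RT-PCR fragments separated by capillary electrophoresis. Human HepG2 cells bearing cis-promoter reporter constructs were treated 24 h; DMSO served as baseline for bidirectional fitting.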

Assay [4] in a line: ATG_M_32_CIS: Attagene CIS-FACTORIAL HepG2 Assay for M32 Transcription Factor (Internal Marker) (AID 2282949).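 Note: background control marker of the multiplexed CIS panel rather than a real target.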 The conditions noted are these: HepG2 Attagene cis-factorial M32 reporter, mRNA; actives raise or lower the signal. In a few lines: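 Fluorescent capillary electrophoresis peaks of HpaI-digested, FAM-labelled RT-PCR reporter products give the signal. Source: transiently transfected human liver HepG2 cells, 24 h after chemical dosing; bidirectional fitting against DMSO.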

Assay [5] is described as follows: ATG_M_06_CIS: Attagene CIS-FACTORIAL HepG2 Assay for M06 Transcription Factor (Internal Marker) (AID 2282950). Particulars: HepG2 Attagene CIS-FACTORIAL M06 internal marker reporter; actives raise or lower the signal. In a few lines: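 Fluorescence-labelled RT-PCR products from cis-promoter reporter units, cut with HpaI and resolved by capillary electrophoresis, give the signal. Cells are human HepG2, dosed for 24 h. Serves as background control, fitted relative to DMSO.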

In assay [6] the target is Hypoxia-inducible factor 1-alpha (Homo sapiens) (UniProt Q16665). The experiment in a line: ATG_HIF1a_CIS: Attagene CIS-FACTORIAL HepG2 Assay for human Hypoxia Inducible Factor 1 (HIF1A) (AID 2282951). The conditions noted are these: HepG2 Attagene cis-factorial HIF1a reporter transcription; actives raise or lower the signal. In a few lines: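 Fluorescence intensity of capillary-separated, 6-FAM-labelled reporter amplicons gives mRNA induction in HepG2 cells carrying transfected cis-promoter reporter units; cells exposed 24 h, responses fitted up or down from DMSO.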
Sequence of Hypoxia-inducible factor 1-alpha (Homo sapiens) (Q16665 whole entry, looked up): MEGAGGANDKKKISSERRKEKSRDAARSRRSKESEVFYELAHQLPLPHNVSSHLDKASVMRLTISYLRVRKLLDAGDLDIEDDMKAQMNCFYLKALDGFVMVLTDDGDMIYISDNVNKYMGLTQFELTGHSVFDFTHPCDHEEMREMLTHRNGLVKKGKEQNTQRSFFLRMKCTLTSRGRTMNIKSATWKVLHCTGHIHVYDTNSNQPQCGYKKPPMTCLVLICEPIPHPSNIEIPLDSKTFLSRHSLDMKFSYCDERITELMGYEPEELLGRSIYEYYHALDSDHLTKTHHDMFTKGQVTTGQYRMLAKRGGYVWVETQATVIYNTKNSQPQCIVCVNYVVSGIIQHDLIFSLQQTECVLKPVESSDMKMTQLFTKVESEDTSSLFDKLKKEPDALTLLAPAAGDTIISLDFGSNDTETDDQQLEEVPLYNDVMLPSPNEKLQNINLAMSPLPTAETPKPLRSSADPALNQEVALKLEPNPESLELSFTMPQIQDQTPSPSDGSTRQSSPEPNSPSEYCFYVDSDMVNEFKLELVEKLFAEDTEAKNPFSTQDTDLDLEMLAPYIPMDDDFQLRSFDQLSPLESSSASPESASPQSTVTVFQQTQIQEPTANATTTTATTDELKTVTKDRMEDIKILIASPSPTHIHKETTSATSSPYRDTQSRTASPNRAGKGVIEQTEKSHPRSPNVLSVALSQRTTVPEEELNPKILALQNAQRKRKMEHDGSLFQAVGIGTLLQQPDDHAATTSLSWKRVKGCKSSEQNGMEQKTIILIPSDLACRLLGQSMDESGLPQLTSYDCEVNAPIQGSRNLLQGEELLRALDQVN

The target of assay [7] is Hepatocyte nuclear factor 6 (Homo sapiens) (UniProt Q9UBC0). Briefly: ATG_HNF6_CIS: Attagene CIS-FACTORIAL HepG2 Assay for human Hepatocyte Nuclear Factor 6 (HNF6) (AID 2282952). The conditions noted are these: HepG2 Attagene cis-factorial HNF6 reporter transcription; actives raise or lower the signal. In a few lines: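 Transiently transfected HepG2 cells expressing cis-regulated reporter transcription units were exposed to chemical for 24 h in a 24-well format. Reporter transcript abundance was determined by fluorescence capillary electrophoresis.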
Sequence of Hepatocyte nuclear factor 6 (Homo sapiens) (Q9UBC0 whole entry, looked up): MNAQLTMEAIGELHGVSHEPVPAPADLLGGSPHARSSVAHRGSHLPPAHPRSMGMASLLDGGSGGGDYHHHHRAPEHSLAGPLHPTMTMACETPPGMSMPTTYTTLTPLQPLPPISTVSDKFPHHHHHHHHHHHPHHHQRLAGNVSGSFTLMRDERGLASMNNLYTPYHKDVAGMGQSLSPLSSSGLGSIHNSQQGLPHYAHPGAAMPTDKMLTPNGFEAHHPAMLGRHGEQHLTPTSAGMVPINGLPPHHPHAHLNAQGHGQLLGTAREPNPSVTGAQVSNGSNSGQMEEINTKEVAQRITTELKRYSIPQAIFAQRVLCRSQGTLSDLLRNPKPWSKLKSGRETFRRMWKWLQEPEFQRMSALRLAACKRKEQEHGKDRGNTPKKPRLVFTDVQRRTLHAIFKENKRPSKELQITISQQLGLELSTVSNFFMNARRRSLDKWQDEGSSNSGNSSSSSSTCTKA

For assay [8], the target named is Heat shock factor protein 1 (Homo sapiens) (UniProt Q00613). Briefly: ATG_HSE_CIS: Attagene CIS-FACTORIAL HepG2 Assay for human Heat Shock Transcription Factor 1 (HSE) (AID 2282953). Particulars: HepG2 HSE cis-reporter, Attagene RNA transcription; actives raise or lower the signal. In short, it runs like this: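 After a 24 h incubation with test chemical, transfected HepG2 cells were harvested for RNA; reporter transcripts were measured by RT-PCR and capillary electrophoresis. Values reflect gain or loss of signal relative to DMSO.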
Sequence of Heat shock factor protein 1 (Homo sapiens) (Q00613 whole entry, looked up): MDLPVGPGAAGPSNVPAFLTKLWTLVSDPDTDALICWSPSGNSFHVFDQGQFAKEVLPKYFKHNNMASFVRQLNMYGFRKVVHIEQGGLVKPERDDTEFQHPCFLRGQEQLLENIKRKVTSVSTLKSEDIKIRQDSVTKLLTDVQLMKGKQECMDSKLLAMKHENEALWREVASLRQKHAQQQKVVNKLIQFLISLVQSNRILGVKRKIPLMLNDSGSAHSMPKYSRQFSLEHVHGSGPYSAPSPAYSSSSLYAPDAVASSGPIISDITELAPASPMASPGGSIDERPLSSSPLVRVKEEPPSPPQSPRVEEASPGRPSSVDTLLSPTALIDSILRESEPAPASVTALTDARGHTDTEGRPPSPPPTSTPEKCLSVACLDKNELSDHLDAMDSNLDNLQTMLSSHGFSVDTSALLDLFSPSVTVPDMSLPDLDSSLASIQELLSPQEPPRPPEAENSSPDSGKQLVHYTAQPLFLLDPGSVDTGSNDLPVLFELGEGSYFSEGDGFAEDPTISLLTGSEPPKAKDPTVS

Assay [9] can be described thus: ATG_MRE_CIS: Attagene CIS-FACTORIAL HepG2 Assay for human Metal Responsive Element (MRE) (AID 2282954). The conditions noted are these: HepG2 MRE cis-reporter transcription, Attagene multiplex; actives raise or lower the signal. In a few lines: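 Step one: transfect HepG2 with cis-regulated reporter units. Step two: dose 24 h. Step three: isolate RNA, RT-PCR, 6-FAM label, HpaI digest, capillary electrophoresis. Fit bidirectionally to DMSO.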

The nature of assay [10]: ATG_PBREM_CIS: Attagene CIS-FACTORIAL HepG2 Assay for human Phenobarbital-responsive Enhancer Module (PBREM) (AID 2282955). The conditions noted are these: HepG2 PBREM cis-reporter, Attagene multiplexed transcription; actives raise or lower the signal. In short, it runs like this:
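Cells were transfected with cis-element reporter units and treated for 24 h, after which RNA was extracted and reporter transcripts measured by RT-PCR and capillary electrophoresis.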

In assay [11] the target is Paired box protein Pax-6 (Homo sapiens) (UniProt P26367). The experiment in a line: ATG_Pax6_CIS: Attagene CIS-FACTORIAL HepG2 Assay for human Paired Box 6 (PAX6) (AID 2282956). The conditions noted are these: HepG2 CIS-FACTORIAL PAX6 reporter transcription, RNA readout; actives raise or lower the signal. In a few lines: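 After twenty-four hours of chemical exposure, transfected HepG2 cells are harvested for RNA. Cis-promoter reporter transcripts are amplified, fluorescently labelled and sized by capillary electrophoresis, with gain and loss of signal scored against DMSO.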
Sequence of Paired box protein Pax-6 (Homo sapiens) (P26367 whole entry, looked up): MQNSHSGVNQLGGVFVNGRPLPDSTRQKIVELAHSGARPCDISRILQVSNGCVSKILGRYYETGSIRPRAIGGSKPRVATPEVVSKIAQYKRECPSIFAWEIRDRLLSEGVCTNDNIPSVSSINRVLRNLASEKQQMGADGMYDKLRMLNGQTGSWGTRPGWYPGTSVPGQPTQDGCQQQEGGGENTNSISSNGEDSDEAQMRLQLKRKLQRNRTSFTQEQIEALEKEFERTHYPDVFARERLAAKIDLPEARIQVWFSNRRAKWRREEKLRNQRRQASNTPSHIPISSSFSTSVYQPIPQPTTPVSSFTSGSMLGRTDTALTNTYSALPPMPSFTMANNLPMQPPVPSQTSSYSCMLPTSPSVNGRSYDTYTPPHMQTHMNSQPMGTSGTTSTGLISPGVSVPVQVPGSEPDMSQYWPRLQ

A short description of assay [12]: ATG_PXRE_CIS: Attagene CIS-FACTORIAL HepG2 Assay for human Pregnane X Receptor Element (PXRE) (AID 2282957). Particulars: HepG2 Attagene CIS-FACTORIAL PXRE reporter, mRNA; actives raise or lower the signal. In a few lines:
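Cis-element reporter mRNA in human hepatoma HepG2 cells is measured 24 h post-dosing by RT-PCR, primer-extension labeling and capillary electrophoresis; gain or loss of signal is fitted relative to DMSO.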

The nature of assay [13]: ATG_PPRE_CIS: Attagene CIS-FACTORIAL HepG2 Assay for human Peroxisome Proliferator-activated Response Element (PPRE) (AID 2282958). Particulars: HepG2 PPRE cis-element reporter, Attagene transcription factor profiling; actives raise or lower the signal. In a few lines:
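In this cell-based multiplex, a PPRE cis element drives a reporter sequence in transiently transfected HepG2 cells. Following 24 h treatment, labeled cDNA amplicons are sized and quantified by capillary electrophoresis, with DMSO defining baseline.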

The nature of assay [14]: ATG_RORE_CIS: Attagene CIS-FACTORIAL HepG2 Assay for human RAR-related Orphan Receptor Element (RORE) (AID 2282959). Particulars: HepG2 Attagene cis-factorial RORE reporter, mRNA; actives raise or lower the signal. In short, it runs like this: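 Endogenous factor activity at a cis response element is read as reporter transcript levels in HepG2 cells, 24 h post-dose. Transcripts are quantified by RT-PCR with capillary electrophoresis, and data fitted in both directions against DMSO.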

A short description of assay [15]: ATG_Sox_CIS: Attagene CIS-FACTORIAL HepG2 Assay for human SRY-box transcription factor (SOX) (AID 2282960). The conditions noted are these: HepG2 Attagene cis-factorial SOX reporter, mRNA; actives raise or lower the signal. In short, it runs like this:
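Measures mRNA induction of a SOX1-associated reporter in HepG2 after 24 h dosing. Fluorescently labelled RT-PCR fragments are separated by capillary electrophoresis, and gain or loss relative to DMSO control is fitted.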

Assay [16] deals with Transcription factor Sp1 (Homo sapiens) (UniProt P08047). Briefly: ATG_Sp1_CIS: Attagene CIS-FACTORIAL HepG2 Assay for human Specificity Protein 1 (Sp1) (AID 2282961). Particulars: HepG2 Sp1 cis-reporter transcription, actives raise or lower the signal. In a few lines:
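Cells: HepG2, transiently transfected with cis-regulated multiplexed reporters. Exposure: 24 h. Detection: reporter transcripts amplified, fluorescently labeled, restriction-digested and sized by capillary electrophoresis. Analysis: bidirectional fit relative to DMSO.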

Assay [17] in a line: ATG_SREBP_CIS: Attagene CIS-FACTORIAL HepG2 Assay for human Sterol Regulatory Element Binding (SREBP) (AID 2282962). The conditions noted are these: HepG2 Attagene cis-factorial SREBP reporter, mRNA; actives raise or lower the signal. In short, it runs like this:
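Twenty-four hours after chemical dosing of transfected HepG2 cultures, reporter RNA was converted to cDNA, amplified, end-labelled with 6-FAM and resolved by capillary electrophoresis. Responses were fitted relative to DMSO.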

Assay [18] deals with Signal transducer and activator of transcription 3 (Homo sapiens) (UniProt P40763). The experiment in a line: ATG_STAT3_CIS: Attagene CIS-FACTORIAL HepG2 Assay for human Signal Transducer and Activator of Transcription 3 (STAT3) (AID 2282963). Particulars: HepG2, Attagene cis-factorial STAT3 reporter transcription; actives raise or lower the signal. In a few lines:
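Transcript-level reporter assay. HepG2 transient MRTU transfection, 24 h exposure, fluorescence detection after RT-PCR and CE; DMSO baseline.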

Assay [19] is described as follows: ATG_TA_CIS: Attagene CIS-FACTORIAL HepG2 Assay for human TA Basal Promoter (AID 2282964). Particulars: HepG2 Attagene CIS-factorial TA basal promoter reporter; actives raise or lower the signal. In a few lines:
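Multiplexed mRNA reporter assay, HepG2, 24 h. Reporter cDNA amplified, 6-FAM primer-extended, HpaI-cut, CE-sized; DMSO = negative control and baseline.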

Assay [20] can be described thus: ATG_TCF_b_cat_CIS: Attagene CIS-FACTORIAL HepG2 Assay for human T-Cell-Factor with beta-catenin (TCF/b-cat) (AID 2282965). The conditions noted are these: HepG2 TCF/beta-catenin cis-reporter transcription, actives raise or lower the signal. In short, it runs like this:
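HepG2 cells transiently transfected with multiple cis-promoter-regulated reporter transcription units, so endogenous transcription factor activity is measured. Reporter mRNA read 24 hours after dosing by RT-PCR, fluorescent labelling and capillary electrophoresis; bidirectional fitting against DMSO.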

The structures appear in SMILES notation. Calls of active or inactive are those of the source. Rule for the calls: active = hit-call score of the fitted dose curve at least 0.9, where 1 is the maximum; inactive = score below 0.9.

Sequence of Transcription factor Sp1 (Homo sapiens) (P08047 whole entry, looked up): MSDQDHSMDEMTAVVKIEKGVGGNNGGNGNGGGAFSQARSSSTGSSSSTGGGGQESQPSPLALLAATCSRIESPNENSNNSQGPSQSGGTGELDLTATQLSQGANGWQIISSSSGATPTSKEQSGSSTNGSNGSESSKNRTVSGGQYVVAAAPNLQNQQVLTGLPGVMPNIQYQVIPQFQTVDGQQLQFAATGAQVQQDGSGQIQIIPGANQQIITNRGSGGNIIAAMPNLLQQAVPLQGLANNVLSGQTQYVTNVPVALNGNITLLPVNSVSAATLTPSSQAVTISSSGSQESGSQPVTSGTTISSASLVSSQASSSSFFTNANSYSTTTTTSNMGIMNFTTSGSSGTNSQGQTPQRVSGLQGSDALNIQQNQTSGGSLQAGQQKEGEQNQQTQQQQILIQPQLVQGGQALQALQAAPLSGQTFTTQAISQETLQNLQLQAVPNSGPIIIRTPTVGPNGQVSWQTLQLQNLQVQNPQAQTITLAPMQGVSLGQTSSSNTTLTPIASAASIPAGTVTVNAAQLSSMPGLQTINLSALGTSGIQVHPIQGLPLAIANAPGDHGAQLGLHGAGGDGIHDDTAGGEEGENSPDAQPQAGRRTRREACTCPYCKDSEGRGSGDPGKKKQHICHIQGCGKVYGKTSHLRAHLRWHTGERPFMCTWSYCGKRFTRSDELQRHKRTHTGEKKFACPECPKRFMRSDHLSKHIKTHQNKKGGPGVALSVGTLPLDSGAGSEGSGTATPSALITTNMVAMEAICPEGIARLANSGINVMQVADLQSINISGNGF
Sequence of Signal transducer and activator of transcription 3 (Homo sapiens) (P40763 whole entry, looked up): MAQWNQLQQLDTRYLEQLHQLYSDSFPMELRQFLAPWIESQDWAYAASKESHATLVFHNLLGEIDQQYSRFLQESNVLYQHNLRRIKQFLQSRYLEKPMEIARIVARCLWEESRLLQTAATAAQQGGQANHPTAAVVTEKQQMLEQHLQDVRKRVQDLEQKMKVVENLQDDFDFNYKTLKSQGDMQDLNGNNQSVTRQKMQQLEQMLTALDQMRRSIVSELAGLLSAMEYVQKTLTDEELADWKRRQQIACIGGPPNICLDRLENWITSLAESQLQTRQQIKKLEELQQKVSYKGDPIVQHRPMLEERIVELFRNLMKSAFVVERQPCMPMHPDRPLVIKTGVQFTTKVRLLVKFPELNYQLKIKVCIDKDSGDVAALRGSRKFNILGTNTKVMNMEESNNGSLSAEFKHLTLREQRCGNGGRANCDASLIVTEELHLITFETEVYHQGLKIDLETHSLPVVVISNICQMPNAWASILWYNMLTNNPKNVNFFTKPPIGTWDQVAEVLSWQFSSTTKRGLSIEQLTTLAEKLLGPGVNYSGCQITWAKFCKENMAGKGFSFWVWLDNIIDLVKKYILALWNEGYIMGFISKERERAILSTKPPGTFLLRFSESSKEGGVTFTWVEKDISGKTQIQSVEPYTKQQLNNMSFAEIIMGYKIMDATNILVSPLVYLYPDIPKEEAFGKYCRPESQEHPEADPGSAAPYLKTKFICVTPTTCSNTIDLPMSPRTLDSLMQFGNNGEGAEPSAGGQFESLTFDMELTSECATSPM

For `O=c1[nH]c2ccccc2c(=O)o1`, the call in assay [1], in assay [2], in assay [3], in assay [4], in assay [5] and in assay [6] was inactive. The compound was called inactive in assay [7], in assay [8], in assay [9], in [10], in assay [11] and in assay [12]. In addition, the result in [13], in [14], in [15], in assay [16], in assay [17] and in assay [18] was inactive. The compound was classed as inactive in assay [19] and in assay [20].

Usually AC50 stands for the midpoint of the concentration-response curve, whichever way the signal moves. Take `CC(C)(C)c1ccccc1OP(=O)(Oc1ccccc1)Oc1ccccc1`: the AC50 was 26.5 µM (active) in assay [1], 50.2 µM (active) in assay [3], 0.576 µM (active) in [12] and 11.8 µM (active) in assay [17]. Further, the call in [2], in assay [4], in assay [5], in assay [6], in assay [7] and in assay [8] was inactive. Moreover, the result in assay [9], in assay [10], in [11], in assay [13], in [15] and in assay [16] was inactive. For the same compound, the call in assay [18], in [19] and in [20] was inactive.

Consider `c1nc[nH]n1`, for which the outcome in assay [1], in assay [2], in assay [3], in [4], in assay [5] and in assay [6] was inactive. The result in [7], in [8], in [9], in [10], in assay [11] and in assay [13] was inactive. Further, the compound was classed as inactive in [14], in assay [15], in assay [16], in assay [18], in assay [19] and in assay [20]. The AC50 in assay [12] is 59.3 µM (active).

Consider `N#Cc1cc([N+](=O)[O-])ccc1N`, for which the result in assay [1], in assay [2], in [3], in assay [4], in [5] and in assay [6] was inactive. The outcome in assay [7], in assay [8], in assay [9], in assay [10], in assay [11] and in [12] was inactive. Besides, the compound was classed as inactive in assay [13], in [14], in [15], in assay [16], in assay [17] and in [18]. Besides, the call in assay [19] and in [20] was inactive.

Turning to `O=P1(N(CCCl)CCCl)NCCCO1` (stereo unspecified), the compound was called inactive in [1], in assay [2], in [3], in assay [4], in [5] and in [7]. In addition, the call in [8], in assay [9], in [10], in assay [12], in assay [13] and in assay [15] was inactive. For the same compound, the compound was called inactive in assay [16], in [17], in [18], in assay [19] and in [20].

Turning to `Cc1ccc(C(=O)Cl)cc1`, the compound was classed as inactive in assay [1], in assay [2], in assay [3], in [5], in assay [6] and in assay [7]. Besides, the compound was classed as inactive in assay [8], in assay [9], in assay [10], in [11], in assay [12] and in [13]. Moreover, the outcome in assay [14], in [15], in [16], in assay [18], in [19] and in assay [20] was inactive.

In the case of `O=S1(=O)OCC2C(CO1)C1(Cl)C(Cl)=C(Cl)C2(Cl)C1(Cl)Cl` (stereo unspecified), the call in assay [1], in assay [2], in [4], in [5], in assay [6] and in assay [7] was inactive. Further, the result in [10], in assay [13], in assay [15], in assay [18] and in assay [19] was inactive. Besides, the AC50 was 100 µM (active) in assay [3]; 142 µM (active) in [8]; 163 µM (active) in assay [9]; 1.58 µM (active) in [12]; 172 µM (active) in [16]; 100 µM (active) in [17]. The AC50 in assay [20] is 11.6 µM (active).

The values above are taken from PubChem BioAssay (EPA / NIEHS).
